PubChem BioAssay AID598 (SRMLSC, 2007)
Among all 85,000 compounds or so, about 5,100 (6%) were called active. This excerpt belongs to a sample that is enriched for actives. Values without a mark were called inactive.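 How the source made its calls: active means viability at or below 40%; inactive means viability above 40%.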

Assay: proliferation blockers of H69AR lung cancer cells, primary screen, cell-based, human, 86K library (AID 598);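 further: multidrug resistant small cell line overexpressing MRP-1 efflux transporter; 100% = mean luminescence of untreated control wells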
Conditions: H69AR lung tumor viability, ATP luminescence, 72 h; at 10 µM; hits give low values
`CCOc1cc(/C=N/O)cc(Br)c1OC` gave a viability of 90.5%. Compound `Cc1cc(N/C=C\C(=O)c2ccc(Cl)c(Cl)c2)no1` has a viability of 84.8%. `CCOC(=O)N1CCN(C(=O)CN(C2CCCCC2)S(C)(=O)=O)CC1` gave a viability of 84.9%. `COc1cccc(NC(=O)CN(C)S(=O)(=O)c2ccc(C)cc2)c1` gave a viability of 89.9%. Compound `CC(Sc1nc2ccccc2c(=O)n1Cc1ccco1)C(=O)c1ccccc1` (centres undefined) has a viability of 77.2%. `Cc1cccc(-c2noc(-c3ccc(F)cc3)n2)c1` gave a viability of 91.5%. In the case of `CCC(c1nnnn1Cc1ccco1)N(CCc1ccccc1)Cc1cc2cccc(C)c2[nH]c1=O` (centres undefined), the viability is reported as 67.3%. In the case of `Cc1cc(C)c2c(c1)cc(C)c1nnc(SCC(=O)Nc3cc(C)on3)n12`, the viability is reported as 16.8% (active). `CCOC(=O)c1cnc(SCC(=O)Nc2ccccc2C(=O)OC)nc1N` showed a viability of 87.2%. `COc1ccc2oc(=O)c(C(=O)N3CCN(c4ccccc4F)CC3)cc2c1` showed a viability of 108%. In the case of `CCCCN(CCCC)C(=O)CCS(=O)(=O)c1ccc2c(c1)n(C)c(=O)c(=O)n2C`, the viability is reported as 70.2%. `Cc1nn(C)c(C)c1S(=O)(=O)N1CCc2ccccc21` gave a viability of 95.6%. For `Cn1c(C(=O)NCCCN2CCN(c3cccc(Cl)c3)CC2)cc2c(=O)n(C)c3ccccc3c21`, the viability was 1.66% (active). Work on `COc1ccc(C2SCCN2S(=O)(=O)c2ccccc2)cc1OC` (centres undefined) yielded a viability of 81.4%. For `CCNCCC(=O)N1c2ccccc2Sc2ccc(NC(=O)OCC)cc21`, the viability was 78.6%. For `Cc1[nH]n(-c2cccc(Cl)c2)c(=O)c1/C=N/n1c(C)nc2ccccc2c1=O`, the viability was 29.1% (active). Compound `Nc1ccc(C(=O)OCC(=O)NC2CCCc3ccccc32)cc1[N+](=O)[O-]` (centres undefined) has a viability of 63.4%. `COC(=O)c1ccccc1NC(=O)Cc1ccccc1OC` showed a viability of 94.2%. `CC(C)CCSc1ncnc2c1oc1nc3c(cc12)COC(C)(C)C3` gave a viability of 68.6%. Compound `CCCCCN1CC(O)=C(c2nc(-c3ccc(Cl)cc3)cs2)C1=N` has a viability of 99%. With `Cc1cc(Cl)c(S(=O)(=O)N(C)C)cc1OCC(N)=O` the viability was 96%. In the case of `COc1ccc(-n2c(SCC(=O)Nc3sc4c(c3C#N)CCCC4)nnc2-c2ccc(O)cc2)cc1`, the viability is reported as 11.8% (active). For `CCCCOc1ccc(Cl)cc1CSc1nncn1N`, the viability was 94%. Work on `COc1ccc(NC(=O)CC2COc3ccccc3O2)c(OC)c1` (centres undefined) yielded a viability of 105%. `CCCCOc1ccc(C(=O)NCc2ccncc2)cc1` showed a viability of 78.5%. In the case of `Cc1[nH][nH]c(=O)c1C(c1ccc(-c2ccc(Cl)cc2)o1)c1c(C)[nH][nH]c1=O`, the viability is reported as 1.92% (active). Compound `CC(C)CC(=O)Nc1cc(C(F)(F)F)ccc1N1CCOCC1` has a viability of 80.6%. `CCOC(=O)Cc1csc(NC(=O)Nc2ccccc2)n1` showed a viability of 96.7%. With `CCCC(=O)Nc1ccc(C(=O)NCCCn2ccnc2)cc1` the viability was 15.8% (active). `Cn1c(SCC(=O)NC2CCCCC2)nnc1-c1cc2ccccc2o1` gave a viability of 91%. `COc1ccccc1NC(=O)CSc1nc2sc(C)c(C)c2c(=O)n1Cc1ccco1` showed a viability of 58.9%. For `CCCCc1nnc(NC(=O)CS(=O)(=O)Cc2ccccc2)s1`, the viability was 97%. In the case of `OC(COc1ccc2ccccc2c1)Cn1cncn1` (centres undefined), the viability is reported as 88.4%. In the case of `CNC(=O)c1ccc2nc(NC(C)=O)sc2c1`, the viability is reported as 99%. Compound `O=C(OCc1ccccc1F)c1ccc2c(c1)OCCO2` has a viability of 91.2%. Compound `COc1ccc(-c2nnc(SCC(=O)c3ccco3)n2-c2ccccc2)cc1` has a viability of 91.9%. With `CC(=O)c1cccc(NC(=O)C2CCCN2S(=O)(=O)c2cccc3nsnc23)c1` (centres undefined) the viability was 88.1%. In the case of `O=C(Nc1nncs1)c1cccc(S(=O)(=O)N2CCCCC2)c1`, the viability is reported as 94.8%. Work on `Cc1cc2c(c(=O)n1Cc1ccco1)C(c1ccccc1)C(C#N)=C(N)O2` (centres undefined) yielded a viability of 70%. `O=C(c1ccc2c(c1)OCO2)N1CCOCC1` gave a viability of 96.2%. Work on `Cc1ccc(/C=N/NC(=O)Cn2nc(C)c(Br)c2C)o1` yielded a viability of 102%. `CCCCCN1CC(O)=C(c2ccccc2)C1=N` gave a viability of 88.7%. Work on `O=C(CCc1ccccc1)NCc1cccnc1` yielded a viability of 97.5%. Work on `Cc1ccc(C)c(N(CC(=O)NCc2ccco2)C(=O)CCC(=O)Nc2ccccn2)c1` yielded a viability of 98.1%. Compound `CC1CCN(S(=O)(=O)c2ccc(S(=O)(=O)NCc3ccco3)cc2)CC1` has a viability of 75.4%. For `CC(C)CCNc1nc(N2CCCC2)c2c(c1C#N)CCN(C)C2`, the viability was 1.84% (active). Compound `O=C(NCc1ccccc1Cl)c1csc2c1CCCCC2` has a viability of 97.3%. In the case of `CCOC(=O)c1nc(-c2ccc3c(c2)OCO3)[nH]c1C`, the viability is reported as 36% (active). Compound `COc1ccc(N2CCN(Cc3cc(=O)oc4ccc5ccccc5c34)CC2)cc1` has a viability of 71.9%. In the case of `CCC(c1nnnn1C(C)(C)C)N(Cc1cc2cccc(C)c2n2nnnc12)C1CCCC1` (centres undefined), the viability is reported as 78.9%. With `COc1ccc(-c2nc3ccccc3n2CCC(C)C)cc1OC` the viability was 28.8% (active). `O=C1Nc2ccccc2C12Nc1ccccc1S2` (centres undefined) gave a viability of 85.7%. `COc1ccccc1NS(=O)(=O)N(C)C` gave a viability of 104%. In the case of `Nc1c(C(=O)NCc2ccccc2)nnn1Cc1cccc(Cl)c1`, the viability is reported as 26.7% (active). Compound `O=C(c1cc(-c2cccs2)on1)N1CCCCC1` has a viability of 97.2%. `Cc1ccc(O/C=C2\OC(=O)c3ccccc32)cc1` showed a viability of 89.6%. Work on `O=C(CO/N=C/c1ccccc1O)NNC(=O)c1ccccc1Cl` yielded a viability of 102%. In the case of `CC(=O)c1ccc(OCCN2CCOCC2)cc1`, the viability is reported as 85.9%. In the case of `Fc1ccc(N2CCN(Cc3cnc(Oc4ccc(Br)cc4)s3)CC2)cc1`, the viability is reported as 90.4%. Compound `COC(=O)c1ccccc1Sc1c(/C=N/OCc2ccc(Cl)cc2)c(C(F)(F)F)nn1C` has a viability of 79.2%. With `CCn1nc(C)c(NC(=O)/C=C/c2ccc(OC)c(COc3ccc(Br)cc3)c2)c1C` the viability was 28.8% (active). `CN(Cc1ccccc1)C(=O)COc1ccccc1` showed a viability of 97.9%. For `CC1=C/C(=N\OS(=O)(=O)c2ccccc2)C=CC1=O`, the viability was 0.69% (active). `O=C(Nc1cccc(Cl)c1)Nc1nnc(-c2ccccc2)o1` showed a viability of 70.9%.
